# Assay results published in PubChem BioAssay (NCI).
# Where “and” joins values, the source holds several entries; their conditions need not be identical. Equal values may be shown once. About 83,000 compounds went through this panel and 20% of them were active in at least one assay; those are over-represented in the sample as a whole.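 Plates (96-well) were seeded with cells, treated with compound at one concentration, and incubated for 48 hours before percent growth was determined.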 Calls of active or inactive are those of the source. The calls were made as follows: active = growth percent below 10; inactive = the rest.
# Tested on: MDA-MB-468 breast
# Test: NCI-60 one-dose screen, 48 h (100 = growth as untreated, 0 = no growth, -100 = all killed)
# Conditions: 10 µM unless noted
row,Structure (SMILES),growth
1,N=C(N)c1ccc(-c2ccc(-c3cc(F)cc(F)c3)o2)nc1,85.3% (inactive)
2,C=C(C(=O)c1ccccc1)C(NC(C)(C)C)c1ccccc1 (stereo not given),-37.3% (active)
3,CCn1cnc(C[C@H](NC(=O)[C@H](CCCCNC(=O)Nc2cc(C(F)(F)F)cc(C(F)(F)F)c2)NC(=O)Nc2cc(C(F)(F)F)cc(C(F)(F)F)c2)C(=O)OC)c1,-21% [100 µM] (active)
4,C/C(=C\CCc1ccoc1)CC/C=C(\C)CCCNc1ccc(F)cc1,89.8% (inactive)
5,NS(=O)(=O)c1ccc(CCn2c(-c3ccc(C(=O)O)cc3)nc(-c3ccccc3)c2-c2ccccc2)cc1,112% (inactive)
6,O=C1/C(=C/c2cccs2)CCC/C1=C\c1cccs1,-45.5% (active)
7,COc1cc(-c2nn(-c3cccc(NC(=O)Nc4ccc(Cl)c(Cl)c4)c3)cc2-c2ccncc2)ccc1Cl,2.14% (active)
8,N=c1c2c(=O)n3c(nc2nc2sc4ccc(Cl)cc4n12)-c1ccccc1Sc1ccccc1-3,24.3% (inactive)
9,COc1cc(-c2ccc(-[n+]3nc(-c4ccc([N+](=O)[O-])cc4)nn3-c3ccc([N+](=O)[O-])cc3)c(OC)c2)ccc1-[n+]1nc(-c2ccc([N+](=O)[O-])cc2)nn1-c1ccc([N+](=O)[O-])cc1,-62.2% (active)
10,CC(C)(C)c1ccc(S(=O)(=O)N[C@H]2CC[C@H]3[C@@H]4CCc5cc(O)c([N+](=O)[O-])cc5[C@H]4CC[C@]23C)cc1,99.9% (inactive)
11,Cc1cc(N/N=C/c2nc(-c3ccccc3)oc2C)c2cc(Cl)ccc2n1,-74.7% (active)
12,O=C(O)CCCCSc1ncnc2nc[nH]c12,96% (inactive)
13,CC(=O)N1c2ccccc2NC2=C(C(=O)NC2(C)C)C1c1ccco1 (stereo not given),65.9% (inactive)
14,O=C(Nc1sc2c(c1C(=O)O)CCCC2)c1cccc(C(F)(F)F)c1,68.2% (inactive)
15,CCO/C=N/C1=C(C#N)C(c2ccc(Cl)cc2)c2sc3c(F)cccc3c2O1 (stereo not given),54.3% (inactive)
16,Nc1ccc2cc3ccc(N)cc3nc2c1,112% (inactive) and -42% (active)
17,Cc1cc(C(N)=O)cc(C)c1C(=O)OCCCl,115% (inactive)
18,COc1ccc(/C=C2/CN(C(=O)c3ccc(C)cc3)C/C(=C\c3ccc(OC)cc3)C2=O)cc1,74.1% (inactive)
19,Cc1cccc(-n2c(C)nc3ccc(N4CCCNC4=O)cc3c2=O)c1,99.4% (inactive)
20,O=C(NCc1cccc(CNC(=O)Nc2nc3ccccc3[nH]2)c1)Nc1nc2ccccc2[nH]1,-20.2% (active)
21,COC(=O)c1ccc(NC(N)=NCCC(C)(C)c2ccc(C(F)(F)F)cc2)nc1,-14.2% (active)
22,O=C(NNc1nc2cc(F)c(F)cc2n2c(CN3CC4CNCC4C3)ccc12)c1ncccn1 (stereo not given),-10.6% (active)
23,COc1ccc(Cn2cc(C#N)c(N)c2C(C)=O)cc1,102% (inactive)
24,O=C1/C(=C/c2ccccn2)SC(=S)N1N1CCOCC1,101% (inactive)
25,CCCCC[C@H]1CC=C2C(=O)C(Cl)=C[C@@H]2CC=CCCCC(=O)O[C@@H](CCCCC)CC=C2C(=O)C(Cl)=C[C@@H]2CC=CCCCC(=O)O[C@@H](CCCCC)CC=C2C(=O)C(Cl)=C[C@@H]2CC=CCCCC(=O)O1,50.2% [8 µM] (inactive)
